Experimental data reported in PubChem BioAssay (NCATS).
Records with an inconclusive call do not appear. Calls of active or inactive are those of the source. Unless noted, calls follow the shape of the dose curve; as a rule, active = well fitted curve in the direction sought with a large enough effect; inconclusive = small, poorly fitted or top-dose-only effect, or another doubt; inactive = no such curve, though single readings can be large; an effect the other way counts as inactive or inconclusive.

What was measured:
[1] = system: Zika virus NS2B-NS3 protease; experiment: Primary screen GU AMC qHTS for Zika virus inhibitors (AID 1347154);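 also: 0% = no-inhibitor control and -100% = no-enzyme control; nearly all actives have a fitted effect of over 70% in size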
Method in brief: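 Unlinked Zika NS2B hydrophilic domain/NS3 protease domain noncovalent complex (25 nM final) in 10 mM Tris-HCl pH 8.0, 0.01% Tween 20, with AMC peptide substrate. Fluorescence (ex 340, em 450 nm) change over 15 min, room temperature; percent inhibition fitted to 4-parameter Hill equation.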

[2] = Primary qHTS for small molecule stabilizers of the endoplasmic reticulum resident proteome: Secreted ER Calcium Modulated Protein (SERCaMP) assay (AID 1508630); also: % is scaled to controls: 0 for no effect and ±100 for the full control effect
Method in brief: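 The SH-SY5Y reporter protocol was run at 3 concentrations up to 38.3 uM (primary) or 11 concentrations (follow-up): 16 h compound, 100 nM thapsigargin for 4 h, then extracellular luciferase luminescence.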

[3] = AP1 Signaling Pathway (AID 357; active = well fitted curve in either direction with a large enough effect, not every such curve was filed as active;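 also: ME-180 reporter cells stimulated with EGF at its EC50 level; % is scaled to controls: 0 for no effect and ±100 for the full control effect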)
Method in brief: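 A ratiometric CCF4 readout (405 nm excitation; 460 and 530 nm emission) quantified AP-1-driven beta-lactamase in ME-180 cells after 5 h with compound and EC50 EGF; AC50 values were derived for activators and inhibitors.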

[4] = biological target: Cytochrome P450 1A2 (Homo sapiens) (UniProt P05177); experiment: p450-cyp1a2 (AID 410; calls by dose curve;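 also: -100% = full effect of reference inhibitor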)
Method in brief: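 O-Demethylation of luciferin 6' methyl ether by human CYP1A2 is monitored as luciferase luminescence. Substrate sits at Km (100uM); enzyme is 20nM. Values are scaled to 57 uM furafylline as maximal inhibition.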

[5] = NFAT Signaling Pathway (AID 444; active = well fitted curve in either direction with a large enough effect, not every such curve was filed as active;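 also: carbachol stimulus at about its EC50 of 1 µM final; % is scaled to controls: 0 for no effect and ±100 for the full control effect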); conditions: Jurkat NFAT-bla M1, carbachol, beta-lactamase ratio, 5 h; at 38 µM (top of the series)
Method in brief: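 Jurkat cells carrying an NFAT-driven β-lactamase reporter and co-transfected muscarinic M1 receptor were treated with compound plus carbachol (1 uM final, an EC50 level) for 5 h at 37 °C. CCF4 loading followed for 1 h at RT; 460/530 nm ratio gave %activity.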

[6] = Stat Signaling Pathway (AID 446; active = well fitted curve in either direction with a large enough effect, not every such curve was filed as active;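 also: ME-180 cervical cancer cells given 40 pM IL-6 alongside compound; SIE-controlled beta-lactamase reporter measured as 460/530 nm FRET emission ratio; % is scaled to controls: 0 for no effect and ±100 for the full control effect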)
Method in brief: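 Compound effects on IL-6-induced STAT reporter activity were measured in ME-180 cells. After overnight culture, cells were co-treated with 40 pM IL-6 for 5 hrs before beta-lactamase substrate loading at room temperature.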

[7] = biological target: Glucocorticoid receptor (Homo sapiens) (UniProt P04150); experiment: GR-GFP Redistribution (AID 450;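 active = compounds whose dose series gives a full or clear partial fitted curve of increased nuclear translocation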; also: potency is read from the fitted curve at half-maximal effect); conditions: U2OS GR-GFP nuclear translocation, laser cytometry, 2 h
[8] = biological target: Glucocorticoid receptor (Homo sapiens) (UniProt P04150); experiment: GR-EFC Redistribution (AID 451; calls by dose curve; also: potency is read from the fitted curve at half-maximal effect); conditions: CHO-K1 GR-EFC translocation, beta-gal luminescence, 2 h
Method in brief: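 CHO-K1 cells stably expressing nuclear-localized β-gal enzyme acceptor and GR fused C-terminally to the enzyme donor fragment; ligand-driven nuclear translocation restores β-gal by complementation. Compounds titrated up to 46 uM final, 2 h at 37 °C; luminescence read.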

[9] = biological target: Mitogen-activated protein kinase 10 (Mus musculus) (UniProt Q61831); experiment: JNK3 AlphaScreen Assay (AID 530; active = well fitted curve in either direction with a large enough effect, not every such curve was filed as active)
Method in brief: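 Phosphorylation of biotinylated GST-cJun(1-79) at Ser73 is measured by AlphaScreen proximity luminescence. Enzyme is JNK3 in HepG2 lysates activated with interleukin-1beta and tumor necrosis factor alpha; ATP is 10 uM final.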

[10] = biological target: 3',5'-cyclic-AMP phosphodiesterase 4B (Homo sapiens) (UniProt Q07343); experiment: qHTS Assay for Inhibitors of PDE-IV (AID 607; active = well fitted activation curve with a large enough effect in the main read-out, with a control signal flat, not every such curve was filed as active; also: % of control where 0% means no effect)
Method in brief: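 ACTOne HEK293 cells carry a modified cAMP-gated CNG channel and express endogenous PDE4; plated 1000 cells/well, compounds up to 22.9 uM final. Membrane-potential dye fluorescence (ex 535/em 590) was read; parental cells received 10 uM forskolin + 100 uM RO 20-1724.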

[11] = biological target: Guanine nucleotide-binding protein G(i) subunit alpha-1 (Homo sapiens) (UniProt P63096); experiment: qHTS Assay for Inhibitors of RGS12 GoLoco Motif Activity (Green Fluorophore) (AID 879);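 also: 0% = labeled peptide with Gαi1 and full inhibition = labeled peptide alone without protein; negative values mean loss of peptide binding seen as reduced polarization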
Method in brief: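 A drop in FITC polarization marked displacement of the FITC-tagged RGS12 GoLoco peptide (10 nM) from Gαi1 (50 nM). Compounds were incubated 10 min at room temperature in Tris pH 7.5 buffer containing 150 mM NaCl, 0.1 mM GDP and 0.05% NP40; unlabeled peptide titration served as control.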

[12] = biological target: Cytochrome P450 2C9 (Homo sapiens) (UniProt P11712); experiment: qHTS Assay for Inhibitors and Substrates of Cytochrome P450 2C9 (AID 883); also: % is scaled to controls: 0 for no effect and ±100 for the full control effect; nearly all actives have a fitted effect of over 60% in size
Method in brief: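 Human CYP2C9 (10nM) hydroxylated Luciferin-H (100uM, at its KM) to luciferin in 25mM KPO4. Compound was preincubated 10 min at 37C, then NADPH regeneration started a 60 min reaction at 37C. Luminescence was read after detection reagent, normalized to 57uM sulphaphenazole.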

[13] = biological target: Cytochrome P450 3A4 (Homo sapiens) (UniProt P08684); experiment: qHTS Assay for Inhibitors and Substrates of Cytochrome P450 3A4 (AID 884); also: % is scaled to controls: 0 for no effect and ±100 for the full control effect; nearly all actives have a fitted effect of over 50% in size
Method in brief: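 Luminescent readout of luciferin produced by CYP3A4 (20 nM) dealkylation of Luciferin-PPXE, 25 uM (its KM). NADPH-driven reaction ran 60 min at RT after 10 min compound preincubation; data scaled to 57 uM ketoconazole as 100% inhibition.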

[14] = biological target: Cytochrome P450 2D6 (Homo sapiens) (UniProt P10635); experiment: qHTS Assay for Inhibitors and Substrates of Cytochrome P450 2D6 (AID 891);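 also: luciferin methyl ether substrate demethylated by CYP2D6 with NADPH regeneration; % is scaled to controls: 0 for no effect and ±100 for the full control effect; nearly all actives have a fitted effect of over 60% in size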
Method in brief: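 Luminescent read-out of luciferin formed by 5 nM human CYP2D6 demethylating 30 uM Luciferin-ME EGE (Km level) over 60 min at room temperature after NADPH regeneration addition. Data normalized to full inhibition by 1.43 uM quinidine.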

[15] = biological target: Cytochrome P450 2C19 (Homo sapiens) (UniProt P33261); experiment: qHTS Assay for Inhibitors and Substrates of Cytochrome P450 2C19 (AID 899); also: % is scaled to controls: 0 for no effect and ±100 for the full control effect; nearly all actives have a fitted effect of over 60% in size
Method in brief: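 Human CYP2C19 (5nM) with Luciferin-H EGE at 10uM (its KM) in 50mM KPO4 was preincubated with compound for 10 min at 37C. NADPH regeneration started a 60 min 37C reaction. Luciferin was read by luminescence, normalized to 57uM ketoconazole.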

[16] = Confirmation and Secondary Assay for Modulators of Hemoglobin Beta Chain Splicing at IVS2 654 locus (AID 910);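 also: per-well total GFP intensity by laser scanning cytometry after 2-day treatment; % of control where 0% means no effect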
Method in brief: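 HeLa cells stably carrying EGFP interrupted by mutant beta-globin IVS2-654 intron (CMV-driven) were treated with compound for 2 days at 37C; corrected splicing was scored as total peak GFP intensity per well (488 nm excitation, 500-520 nm emission).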

[17] = qHTS Assay for Identification of Small Molecule Agonists for Thrombopoietin (TPO) Signaling Pathway (AID 917); also: % is scaled to controls: 0 for no effect and ±100 for the full control effect
Method in brief: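 Stimulation at the TPO EC50 (26 pM final) was used to detect activators. Ba/F3 mouse cells bearing human TPO receptor and a luciferase reporter under the Glycoprotein IIb promoter were exposed to compounds for 24 hrs at 37 C.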

[18] = Confirmation and Secondary Assay for Modulators of Hemoglobin Beta Chain Splicing at IVS2 705 locus (AID 930);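 also: HeLa cells stably expressing the EGFP-705 splicing reporter; GFP fluorescence per well restored by corrected splicing of the IVS2-705 intron in EGFP; % of control where 0% means no effect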
Method in brief: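 Splice-correction reporter: EGFP cDNA split by beta-globin intron 2 bearing the 705 mutation, stably in HeLa. Compound incubation 2 days, 37C; fluorescent objects 5-250 µm summed per well.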

[19] = biological target: Muscarinic acetylcholine receptor M1 (Rattus norvegicus) (UniProt P08482); experiment: qHTS Assay for Antagonists of Acetylcholine Muscarinic M1 Receptor: Kinetic Measurement of Intracellular Calcium Response (AID 943);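 also: Fluo-4 calcium signal as peak divided by basal fluorescence over 4 min; nearly all actives have a fitted effect of over 75% in size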
Method in brief: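 Antagonism is measured as inhibition of the carbachol-evoked calcium rise in CHO cells transfected with rat M1. Cells are dye-loaded, exposed to compound for 10 min, then stimulated with 100 nM carbachol (EC80).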

[20] = biological target: Muscarinic acetylcholine receptor M1 (Rattus norvegicus) (UniProt P08482); experiment: qHTS Assay for Antagonists of Acetylcholine Muscarinic M1 Receptor: Measurement of IP-One Response (AID 944); also: nearly all actives have a fitted effect of over 75% in size
Method in brief: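 Antagonist mode with rat M1 receptor transfected into CHO cells. Compound is added first for 10 min, carbachol at its EC80 follows for 30 min, and lysis reagents then allow TR-FRET detection of accumulated IP1.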

[21] = biological target: Pyruvate kinase (Leishmania mexicana) (UniProt Q27686); experiment: qHTS Validation Assay for Inhibitors of Leishmania Mexicana Pyruvate Kinase (AID 945);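 also: 0% = DMSO only neutral control wells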
Method in brief: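 The enzyme is a highly purified E451W mutant of LmPYK used at 0.2 nM. It converts 0.5 mM PEP and 0.1 mM ADP over 1 h at room temperature; product ATP is quantified by luciferase luminescence relative to DMSO controls.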

[22] = biological target: Pyruvate kinase PKM (Homo sapiens) (UniProt P14618); experiment: qHTS Assay for Activators of Human Muscle Pyruvate Kinase (AID 954; active = well fitted curve in the direction sought with a large enough effect, not every such curve was filed as active;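 also: 0% = uninhibited enzyme and -100% = no enzyme or full thiadiazolimine inhibition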)
Method in brief: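 A coupled luminescent readout tracked ATP made from ADP by purified PKM2. Final conditions included 0.1 nM enzyme, PEP and ADP at 0.5 and 0.1 mM, pH 7.2 imidazole buffer with BSA, and a one-hour room-temperature reaction.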

[23] = biological target: Alpha-galactosidase (Coffea arabica) (UniProt Q42656); experiment: Counterscreen for Glucocerebrosidase Inhibitors: qHTS Assay for Coffee Bean alpha-Galactosidase at pH 4.5 (AID 957);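 also: plate controls were enzyme alone for no effect and no enzyme for full effect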
Method in brief: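 Enzyme is added first (2 nM final), then compounds titrated from 0.7 nM to 77 uM, then 80 uM 4-methylumbelliferyl alpha-D-galactopyranoside; after 20 min at room temperature a pH 10 NaOH/glycine stop precedes fluorescence reading at 365/440 nm.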

[24] = biological target: Alpha-galactosidase A (Homo sapiens) (UniProt P06280); experiment: Counterscreen for Glucocerebrosidase Inhibitors: qHTS Assay for Human alpha-Galactosidase at pH 4.5 (AID 992); also: 0% is about no effect
Method in brief: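 Citrate buffer pH 4.5, Tween-20 0.005%. Enzyme 2 nM, substrate 80 uM, 20 min RT. Stop pH 10. Fluorescence Ex 365/Em 440. AC50 by Hill fit.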

[25] = biological target: alpha-glucosidase (Oryza sativa, rice) (UniProt Q653V4); experiment: Counterscreen for Glucocerebrosidase Inhibitors: qHTS Assay for Rice alpha-Glucosidase at pH 5.0 (AID 997);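 also: 0% = full activity with enzyme and -100% = basal without enzyme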
Method in brief: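 Endpoint fluorogenic assay at pH 5.0: compounds (0.7 nM to 77 uM) titrated against 4 nM rice enzyme and 400 uM 4-MU-alpha-glucoside for 20 min at room temperature; NaOH/glycine stop, read ex 365/em 440 nm, Hill-fitted AC50.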

[26] = biological target: Alpha-galactosidase (Coffea arabica) (UniProt Q42656); experiment: Counterscreen for Glucocerebrosidase Inhibitors: qHTS Assay for Coffee Bean alpha-Galactosidase at pH 5.9 (AID 998);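 also: plate controls were uninhibited enzyme for no effect and no-enzyme basal signal for full effect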
Method in brief: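 In 50 mM citric acid pH 5.9 with 0.005% Tween-20, coffee bean enzyme hydrolyses 80 uM 4-MU alpha-D-galactopyranoside over 20 min at RT. Activity is normalized to controls; AC50 comes from Hill-modelled concentration-response data.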

[27] = qHTS Assay for Lipid Storage Modulators (AID 1519; calls by dose curve); conditions: Drosophila S3 cells, BODIPY lipid droplet/cell ratio, laser cytometry, cells loaded with oleic acid
Method in brief: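 Cells seeded at 5,000 per well were treated with compounds over a concentration series and loaded with oleic acid (400 uM, as added). Lipid droplet fluorescence (488 nm excitation, 500-530 nm channel) was read by laser-scanning cytometry and normalized to 20 uM Triacsin C.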

[28] = biological target: DNA dC->dU-editing enzyme APOBEC-3G (Homo sapiens) (UniProt Q9HC16); experiment: qHTS for inhibitors of Vif-A3G interactions: Validation (AID 588379); also: 0% is about no effect
Method in brief: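 Yellow fluorescence (Ex 488, Em 500-530) of Vif-coexpressing HeLa A3G-eYFP cells, scanned by Acumen cytometer, reports blocked A3G degradation. Cells plated at 700/well overnight at 37 deg C before compound addition, then a further overnight compound incubation at 37 deg C.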

Sequence of Glucocorticoid receptor (Homo sapiens) (P04150 whole entry, looked up, the tested form may be a part): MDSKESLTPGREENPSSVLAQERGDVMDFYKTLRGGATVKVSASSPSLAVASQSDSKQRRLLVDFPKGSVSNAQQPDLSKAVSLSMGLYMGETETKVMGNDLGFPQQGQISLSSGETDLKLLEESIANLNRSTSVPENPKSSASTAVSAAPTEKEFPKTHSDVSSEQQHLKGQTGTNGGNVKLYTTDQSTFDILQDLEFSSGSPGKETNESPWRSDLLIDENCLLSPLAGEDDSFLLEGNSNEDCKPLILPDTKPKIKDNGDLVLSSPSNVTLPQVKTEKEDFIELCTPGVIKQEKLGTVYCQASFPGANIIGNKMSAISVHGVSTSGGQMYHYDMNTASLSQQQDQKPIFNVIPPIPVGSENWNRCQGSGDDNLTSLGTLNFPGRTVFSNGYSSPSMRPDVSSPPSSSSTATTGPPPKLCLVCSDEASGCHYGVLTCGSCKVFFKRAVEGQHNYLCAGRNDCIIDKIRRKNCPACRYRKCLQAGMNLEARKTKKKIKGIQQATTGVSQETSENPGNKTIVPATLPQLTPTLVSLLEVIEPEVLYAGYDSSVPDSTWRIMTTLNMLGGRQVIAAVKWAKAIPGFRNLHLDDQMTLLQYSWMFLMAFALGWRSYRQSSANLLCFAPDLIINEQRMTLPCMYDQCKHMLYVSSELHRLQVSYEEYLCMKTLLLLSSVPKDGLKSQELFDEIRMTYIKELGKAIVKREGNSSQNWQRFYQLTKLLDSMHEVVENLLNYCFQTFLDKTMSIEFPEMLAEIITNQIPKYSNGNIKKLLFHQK
Sequence of Muscarinic acetylcholine receptor M1 (Rattus norvegicus) (P08482 whole entry, looked up): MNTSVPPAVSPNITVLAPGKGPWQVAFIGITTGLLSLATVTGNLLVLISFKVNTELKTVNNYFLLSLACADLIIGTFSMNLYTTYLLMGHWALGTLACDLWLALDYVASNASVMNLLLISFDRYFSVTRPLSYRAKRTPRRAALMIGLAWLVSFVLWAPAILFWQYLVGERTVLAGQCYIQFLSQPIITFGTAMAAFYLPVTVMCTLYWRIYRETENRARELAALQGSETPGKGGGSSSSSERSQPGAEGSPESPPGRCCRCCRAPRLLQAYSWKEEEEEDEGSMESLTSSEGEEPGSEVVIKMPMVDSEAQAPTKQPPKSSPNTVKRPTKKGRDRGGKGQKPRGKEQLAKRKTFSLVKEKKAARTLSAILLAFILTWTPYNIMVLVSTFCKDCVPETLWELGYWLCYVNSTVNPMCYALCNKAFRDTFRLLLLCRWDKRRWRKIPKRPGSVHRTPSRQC
Sequence of Alpha-galactosidase (Coffea arabica) (Q42656 whole entry, looked up): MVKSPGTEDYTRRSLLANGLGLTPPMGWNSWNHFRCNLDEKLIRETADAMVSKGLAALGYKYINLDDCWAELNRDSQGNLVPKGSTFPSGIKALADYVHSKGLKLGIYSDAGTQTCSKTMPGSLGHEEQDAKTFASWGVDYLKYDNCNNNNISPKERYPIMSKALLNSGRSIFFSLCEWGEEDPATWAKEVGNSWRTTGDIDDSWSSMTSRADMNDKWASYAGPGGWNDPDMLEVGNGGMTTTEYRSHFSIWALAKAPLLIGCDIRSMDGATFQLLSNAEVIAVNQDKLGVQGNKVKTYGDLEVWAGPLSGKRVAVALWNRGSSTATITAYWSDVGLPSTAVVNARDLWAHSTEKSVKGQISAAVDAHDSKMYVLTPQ
Sequence of Cytochrome P450 1A2 (Homo sapiens) (P05177 whole entry, looked up): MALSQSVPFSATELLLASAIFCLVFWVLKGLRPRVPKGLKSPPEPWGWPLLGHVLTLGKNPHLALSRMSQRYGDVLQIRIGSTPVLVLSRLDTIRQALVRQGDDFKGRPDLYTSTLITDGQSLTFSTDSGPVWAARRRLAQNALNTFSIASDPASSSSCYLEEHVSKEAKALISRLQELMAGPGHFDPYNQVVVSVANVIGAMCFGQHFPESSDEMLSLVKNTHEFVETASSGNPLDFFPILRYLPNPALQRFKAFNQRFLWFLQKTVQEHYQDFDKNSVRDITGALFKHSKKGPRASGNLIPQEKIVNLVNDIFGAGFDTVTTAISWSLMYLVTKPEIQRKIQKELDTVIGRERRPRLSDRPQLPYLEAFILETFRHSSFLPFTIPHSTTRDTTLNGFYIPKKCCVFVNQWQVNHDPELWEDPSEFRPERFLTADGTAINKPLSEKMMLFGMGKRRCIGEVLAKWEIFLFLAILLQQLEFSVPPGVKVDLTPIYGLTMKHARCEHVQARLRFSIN
Sequence of 3',5'-cyclic-AMP phosphodiesterase 4B (Homo sapiens) (Q07343 whole entry, looked up): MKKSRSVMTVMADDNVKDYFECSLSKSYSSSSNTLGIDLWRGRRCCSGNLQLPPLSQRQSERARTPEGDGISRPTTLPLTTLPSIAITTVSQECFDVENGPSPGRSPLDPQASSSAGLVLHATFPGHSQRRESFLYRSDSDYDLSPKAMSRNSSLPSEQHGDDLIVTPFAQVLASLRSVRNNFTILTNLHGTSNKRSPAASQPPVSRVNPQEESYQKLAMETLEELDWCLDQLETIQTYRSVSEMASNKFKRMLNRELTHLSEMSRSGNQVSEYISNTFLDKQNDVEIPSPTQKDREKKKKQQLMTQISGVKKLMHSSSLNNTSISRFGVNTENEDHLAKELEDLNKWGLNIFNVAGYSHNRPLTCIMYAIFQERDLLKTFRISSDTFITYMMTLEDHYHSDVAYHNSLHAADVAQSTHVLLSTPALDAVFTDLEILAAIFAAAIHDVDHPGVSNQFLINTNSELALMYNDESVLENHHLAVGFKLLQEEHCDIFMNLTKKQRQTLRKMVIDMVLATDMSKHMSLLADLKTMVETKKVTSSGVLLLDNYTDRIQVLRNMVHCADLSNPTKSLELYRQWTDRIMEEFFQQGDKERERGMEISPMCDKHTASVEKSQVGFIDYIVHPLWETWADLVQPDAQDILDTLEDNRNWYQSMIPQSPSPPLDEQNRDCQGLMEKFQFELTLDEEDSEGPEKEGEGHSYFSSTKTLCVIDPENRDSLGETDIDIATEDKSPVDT
Sequence of Pyruvate kinase (Leishmania mexicana) (Q27686 2-499 E452W): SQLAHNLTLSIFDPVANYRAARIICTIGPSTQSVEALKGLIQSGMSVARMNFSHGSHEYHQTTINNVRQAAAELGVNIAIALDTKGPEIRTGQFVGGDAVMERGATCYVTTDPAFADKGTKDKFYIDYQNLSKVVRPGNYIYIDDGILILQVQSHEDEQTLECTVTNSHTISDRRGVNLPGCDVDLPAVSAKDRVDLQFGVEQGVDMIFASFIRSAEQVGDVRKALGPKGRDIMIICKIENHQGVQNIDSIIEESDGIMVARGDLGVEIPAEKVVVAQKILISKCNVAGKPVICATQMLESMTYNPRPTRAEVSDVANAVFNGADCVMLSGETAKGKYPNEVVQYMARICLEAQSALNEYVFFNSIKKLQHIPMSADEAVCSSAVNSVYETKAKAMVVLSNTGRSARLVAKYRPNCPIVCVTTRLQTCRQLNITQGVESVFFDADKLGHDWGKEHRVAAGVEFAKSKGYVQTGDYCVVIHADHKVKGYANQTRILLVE
Sequence of DNA dC->dU-editing enzyme APOBEC-3G (Homo sapiens) (Q9HC16 whole entry, looked up): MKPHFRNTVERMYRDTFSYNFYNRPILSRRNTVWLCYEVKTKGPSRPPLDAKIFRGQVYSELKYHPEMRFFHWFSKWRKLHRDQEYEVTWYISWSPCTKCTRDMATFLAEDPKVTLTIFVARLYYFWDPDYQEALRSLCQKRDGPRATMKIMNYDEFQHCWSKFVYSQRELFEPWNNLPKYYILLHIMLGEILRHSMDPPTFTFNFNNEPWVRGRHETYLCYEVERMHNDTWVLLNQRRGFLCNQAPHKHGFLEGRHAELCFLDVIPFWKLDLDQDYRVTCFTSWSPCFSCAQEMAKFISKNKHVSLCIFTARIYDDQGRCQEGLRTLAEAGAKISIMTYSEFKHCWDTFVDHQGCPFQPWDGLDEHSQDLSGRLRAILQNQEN
Sequence of Cytochrome P450 2D6 (Homo sapiens) (P10635 whole entry, looked up): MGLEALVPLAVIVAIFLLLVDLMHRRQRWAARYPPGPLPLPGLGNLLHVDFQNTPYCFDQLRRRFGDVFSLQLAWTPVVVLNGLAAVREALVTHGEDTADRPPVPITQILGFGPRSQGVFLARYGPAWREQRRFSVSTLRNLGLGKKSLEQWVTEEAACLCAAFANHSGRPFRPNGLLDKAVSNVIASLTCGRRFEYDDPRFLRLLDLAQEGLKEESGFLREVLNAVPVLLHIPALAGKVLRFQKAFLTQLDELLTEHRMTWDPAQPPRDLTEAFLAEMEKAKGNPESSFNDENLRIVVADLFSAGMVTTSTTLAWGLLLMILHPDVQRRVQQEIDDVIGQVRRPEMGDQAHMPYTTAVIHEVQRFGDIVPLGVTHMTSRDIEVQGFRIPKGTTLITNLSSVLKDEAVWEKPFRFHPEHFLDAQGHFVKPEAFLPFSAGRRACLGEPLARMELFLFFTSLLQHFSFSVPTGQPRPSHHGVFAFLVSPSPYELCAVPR
Sequence of Guanine nucleotide-binding protein G(i) subunit alpha-1 (Homo sapiens) (P63096 whole entry, looked up): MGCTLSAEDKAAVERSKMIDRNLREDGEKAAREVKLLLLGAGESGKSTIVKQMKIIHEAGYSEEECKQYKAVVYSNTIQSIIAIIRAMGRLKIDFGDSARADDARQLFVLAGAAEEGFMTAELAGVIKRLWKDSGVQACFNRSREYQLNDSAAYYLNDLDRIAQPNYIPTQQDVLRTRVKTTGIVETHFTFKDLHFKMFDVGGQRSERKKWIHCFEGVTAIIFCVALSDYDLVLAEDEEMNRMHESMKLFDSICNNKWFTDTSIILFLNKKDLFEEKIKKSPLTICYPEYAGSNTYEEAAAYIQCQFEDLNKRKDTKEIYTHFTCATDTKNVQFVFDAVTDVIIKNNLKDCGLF

COc1ccc2[nH]cc(CCNCc3ccc(Br)cc3)c2c1
inactive: Potency [1] | Potency [2]

CC[C@H](C)[C@H](NC(=O)[C@H](CCCN=C(N)N)NC(=O)[C@H](CCCN=C(N)N)NC(=O)[C@H](CC(C)C)NC(=O)[C@H](Cc1ccccc1)NC(=O)CNC(=O)CNC(=O)[C@@H](N)Cc1ccc(O)cc1)C(=O)O
inactive: activity change, negative = inhibition [1] 10.8% [at 6.83 µM] | activity change, negative = inhibition [2] -13% [at 3.88 µM]

CN1C(=O)CCS(=O)(=O)[C@H]1c1ccc(Cl)cc1
2.79%: max response ([27]; measured here: lipid channel max response)
inactive: outcome [3] | Potency [4] | activity change, negative = inhibition [5] 2.77% | outcome [6] | Potency [7] > 46 µM | Potency [8] > 46 µM | outcome [9] | Potency [10] | outcome [11] | Potency [12] | Potency [13] | Potency [14] | Potency [15] | Potency [16] | outcome [17] | outcome [18] | Potency [19] | Potency [20] | outcome [21] | outcome [22] | outcome [23] | outcome [24] | outcome [25] | outcome [26] | activity change, negative = inhibition ([27]; at 57.5 µM (top of the series)) -2.49% | Potency [28] | Potency [1] | Potency [2]
-1.62%: max response ([27]; measured here: cell count channel max response)

CC(N)(COP(=O)(O)Oc1ccccc1)C(=O)O (centres undefined)
inactive: Potency [1] | Potency [2]

COc1ccc(C(=O)O[C@H]2CC[C@@]3(C)C4CCC5[C@]6(O)C[C@H](O)[C@@]7(O)C(CN8C[C@@H](C)CC[C@H]8[C@@]7(C)O)[C@]6(O)C[C@@]53O[C@@]42O)cc1OC (some centres undefined)
inactive: Potency [1] | Potency [2]

CC1=C2CC3C(CC=C4C[C@@H](O)CC[C@@]43C)[C@@H]2CC[C@]12O[C@@H]1C[C@H](C)CN[C@H]1[C@H]2C (some centres undefined)
inactive: Potency [1] | Potency [2]

CCCCC1(C2CCCC2)Cc2cc(OCCCC(=O)O)c(Cl)c(Cl)c2C1=O (centres undefined)
inactive: Potency [1] | Potency [2]

c1ccc(C2CNCc3ccccc32)cc1 (centres undefined)
inactive: Potency [1] | Potency [2]
